Reference: PubChem BioAssay AID1671190 (National Center for Advancing Translational Sciences (NCATS), 2021)
Out of some 580,000 compounds screened, about 6,100 (1.1%) were called active. Entries that show only a call come without a potency. Roughly 15% stayed inconclusive and do not appear here. The full list was thinned out, with actives kept by preference. A number with no mark means an inactive call. Calls follow the shape of the dose curve; as a rule, active = well fitted inhibition curve with a large enough effect; inconclusive = small, poorly fitted or top-dose-only effect, or another doubt; inactive = no such curve, though single readings can be large or run the other way.

Molecular target: Polyunsaturated fatty acid lipoxygenase ALOX12 (Homo sapiens) (UniProt P18054)
Assay: Primary qHTS assay for inhibitors of human arachidonate 12S-lipoxygenase (ALOX12): Round 2
Details: purified 12hLO, xylenol orange hydroperoxide absorbance; series mostly up to 108 µM
Text: Assay Provider: Theodore R. Holman Ph.D. University of California, Santa Cruz, California Human lipoxygenase 12hLO is a member of the closely related lipoxygenase family of enzymes which catalyze the site-specific oxidation of arachidonic acid to various hormone precursor molecules and as such is a candidate for drug development in a variety of disease areas, such as cancer and inflammation. Inhibition of 12hLO activity was screened by utilizing arachidonic acid as a substrate. The extent of hydroperoxide product formation was measured by a secondary chromogenic reaction in which xylenol orange (XO, Sigma-Aldrich, cat. number 39,818-7) reacts with the ferric ions produced from the reaction between the hydroperoxide and ferrous ions. The Fe (III)-XO complex is characterized with red-shifted absorbance at 560 nm. A purified preparation of human 12hLO was supplied by Dr. Holman laboratory, University of California, Santa Cruz.
PROTOCOL TABLE SEQUENCE No. (e.g., 1, 2, 3, etc.); […] (e.g., Cells, Incubation, Reagent, etc.); VALUE; DESCRIPTION 1; Enzyme; 3 uL; 150 nM 12hLO enzyme solution dispensed in 1536-well Greiner black, clear bottom plates. 2; Compound; 23 nL; compounds and controls were added. 3; Incubate; 15 min; room temperature. 4; Substrate; 1 uL; 40 uM arachidonic acid (final concentration). 5; Incubate; 30 min; room temperature. 6; Reagent; 4 uL; Fe-XO solution was added to each well. 7; Incubation; 30 min; room temperature 8; Detector; absorbance; Read 1 at 405 nm absorbance using ViewLux (Perkin-Elmer) CCD imager. 9; Detector; absorbance; Read 2 at 573 nm absorbance using ViewLux (Perkin-Elmer) CCD imager. NOTES (numbers refer to sequence above) 1; 150 nM 12hLO (final concentration) in buffer solution (25 mM Hepes, 0.01% Triton X-100, pH 7.0) was dispensed in columns 1, 2, 5-48. Column 1 is neutral (100% activity). Buffer only was dispensed in columns 3 and 4 as no enzyme negative controls. The plates were covered with metal lids with gas-exchange holes. 2; Compounds were pin transferred via a Kalypsys Pin Tool (Wako USA) in column 5-48. Control compound was transferred in column 2, titration of nordihydroguaiaretic acid (NDGA, Sigma-Aldrich, N5023) with top concentration of 20 mM in DMSO then 1:3 dilution in duplicate. Dilution factor of 23 nL into 4 uL final assay volume. 3; Covered assay plates were incubated for 15 min at room temperature. 4; Substrate was added to start the reaction; 40 uM arachidonic acid (Sigma-Aldrich, St. Louis, MO) was dispensed throughout the plate. 6; Chromogenic detection reagent solution (divalent iron/xylenol orange, Fe-XO) was added to each well: 200 uM xylenol orange, 300 uM ferrous ammonium sulfate prepared freshly in 50 mM sulfuric acid. 8, 9; Two absorbance readouts were obtained at 405 nm and at 573 nm using a ViewLux high-throughput CCD plate imager (Perkin-Elmer). The 573 to 405 (Read 2 / Read 1) absorbance ratio was used to compute reaction progress.
Potency is read from the fitted curve at half-maximal effect.

Polyunsaturated fatty acid lipoxygenase ALOX12 (Homo sapiens), sequence (P18054 whole entry, looked up): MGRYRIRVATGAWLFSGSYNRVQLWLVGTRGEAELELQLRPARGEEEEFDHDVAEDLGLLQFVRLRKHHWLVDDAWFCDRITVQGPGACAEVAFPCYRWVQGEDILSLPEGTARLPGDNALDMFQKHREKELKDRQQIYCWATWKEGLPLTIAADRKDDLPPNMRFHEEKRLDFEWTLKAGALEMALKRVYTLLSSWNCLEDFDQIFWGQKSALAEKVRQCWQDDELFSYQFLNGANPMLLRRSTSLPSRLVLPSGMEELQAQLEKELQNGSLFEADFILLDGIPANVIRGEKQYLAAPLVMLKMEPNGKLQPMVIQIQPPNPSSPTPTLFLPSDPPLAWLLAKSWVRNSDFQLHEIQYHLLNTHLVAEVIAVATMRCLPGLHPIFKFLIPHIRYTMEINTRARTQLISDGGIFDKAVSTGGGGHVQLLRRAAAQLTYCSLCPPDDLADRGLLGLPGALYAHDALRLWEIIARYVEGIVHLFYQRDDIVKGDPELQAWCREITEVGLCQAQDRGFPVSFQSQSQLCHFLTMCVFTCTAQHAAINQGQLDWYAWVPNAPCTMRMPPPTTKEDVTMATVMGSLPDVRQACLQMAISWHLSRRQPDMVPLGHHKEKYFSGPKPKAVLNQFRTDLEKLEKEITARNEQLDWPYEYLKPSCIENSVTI

Row | Compound | Potency | activity change, negative = inhibition
1 | COc1cccc(N2C(=O)NC(=O)/C(=C\c3ccc([N+](=O)[O-])s3)C2=O)c1 | 44.7 µM (active) | –
2 | OC(CNC1CCCCC1)c1ccccc1 (stereo not given) | inactive | –
3 | c1cncc(CNCCc2c[nH]c3ccccc23)c1 | inactive | –
4 | Cc1cc(C)cc(CN2CCC3(CCNCC3)C2)c1 | inactive | –
5 | C=CCN1C(=O)NC(=O)/C(=C/c2ccc(OCC(=O)Nc3ccc(C)cc3)cc2)C1=O | 39.8 µM (active) | –
6 | c1ccc2sc(SNC3CCCCC3)nc2c1 | 28.2 µM (active) | –
7 | O=c1oc2ccccc2c(O)c1C(c1ccccc1O)c1c(O)c2ccccc2oc1=O | inactive | –
8 | COc1ccccc1-c1cc([C@H]2CN3CC[C@H]2C[C@@H]3CNCc2cccc(C#N)c2)n(C)n1 | inactive | –
9 | COC(=O)[C@@H]1[C@@H](CO)[C@@H]2Cn3c(ccc(Br)c3=O)[C@H]1N2C(=O)c1cnccn1 | inactive | –
10 | COc1cc2c(cc1OC1CCCC1)NC(=O)C21CCN(c2nccs2)CC1 | inactive | –
11 | O=C(c1ccc2c(c1)CCO2)N1C[C@@H](c2ccc(F)cc2)[C@@H]2[C@H]1C1CCN2CC1 | inactive | –
12 | C=CCN(C)C[C@H]1CN2CC[C@H]1C[C@@H]2CNC(=O)Nc1cccc(SC)c1 | inactive | –
13 | COc1cccc(Nc2cc3c(cn2)CN(C)CCN3C)c1 | inactive | –
14 | Cc1nc(C)c(C(=O)N2[C@H]3CC[C@@H]2c2cnc(-c4ccccc4)nc2C3)s1 | inactive | –
15 | COc1cc2c(cc1Oc1cccc(N(C)C)c1)NC(=O)C21CCN(CCC(C)C)CC1 | inactive | –
16 | COc1ccc(N2C(=O)/C(=C/c3ccco3)C(=O)NC2=S)cc1 | 8.91 µM (active) | –
17 | Cc1nn(Cc2ccccc2Cl)c(Cl)c1C(=O)OC(C(=O)NC(N)=O)C(C)C (stereo not given) | inactive | –
18 | CCC(=O)CC(c1ccc([N+](=O)[O-])cc1)c1c(O)c2ccccc2oc1=O (stereo not given) | inactive | –
19 | O=[S+]1([O-])NC2(CCN(CC3CCOCC3)C2)COc2ccncc21 (stereo not given) | – | 3.45% [at 6.33 µM]
20 | COc1ccc(-c2cc3c(cc2OC)C2(CCN(C(C)=O)CC2)C(=O)N3)cc1OC | inactive | –
21 | Cc1cc(N2CCNC[C@@H]2C)ccc1N1CC[C@H](O)C1 | 44.7 µM (active) | –
22 | COc1ccc(CC(=O)N2CCN(CC(=O)NC(N)=O)CC2)cc1 | inactive | –
23 | O=c1c2ccccc2nc(/C=C/c2ccc(F)cc2)n1-c1ccccc1O | inactive | –
24 | Cc1nc(-c2ccc(N(C)C)cc2)cc([C@H]2CN3CC[C@H]2C[C@@H]3CNC(=O)C2CCC2)n1 | inactive | –

Row | Compound | Potency | activity change, negative = inhibition
25 | O=C(NCc1ccccc1)[C@H]1CN2CCC1C[C@@H]2Cn1cc(-c2ccc(F)cc2)nn1 (stereo not given in full) | inactive | –
26 | CC1CNCCN1c1ccc(Cl)cc1 (stereo not given) | inactive | –
27 | CC(C)(C)c1nc(CN2CCC3(CC2)C(=O)Nc2ccccc23)no1 | inactive | –
28 | COc1cc2c(cc1Oc1cccc(N(C)C)c1)NC(=O)C21CCN(c2cnccn2)CC1 | inactive | –
29 | Cc1ncc2c(n1)C[C@@H]1CC[C@H]2N1S(=O)(=O)c1ccc(F)cc1 | inactive | –
30 | C#C[C@H]1CN2CC[C@H]1C[C@@H]2COC(=O)Nc1cc(OC)cc(OC)c1 | 50.1 µM (active) | –
31 | c1ccc2sc(N3CCNCC3)nc2c1 | inactive | –
32 | Cn1nc(-c2cccs2)cc1[C@H]1CN2CC[C@H]1C[C@@H]2CNC(=O)Nc1ccccc1 | inactive | –
33 | CCC(=O)c1ccc(OCC(=O)N2CCN(CC(=O)Nc3ccc(C)cc3)CC2)cc1 | inactive | –
34 | CCC(CC)c1cc([C@H]2CN3CC[C@H]2C[C@@H]3CNS(=O)(=O)Cc2ccccc2)nc(-c2ccncc2)n1 | inactive | –
35 | COc1ccc(/C=C\[N+](=O)[O-])c(OC)c1 | inactive | –
36 | O=C(Nc1ccccc1)[C@H]1CN2CCC1C[C@@H]2Cn1cc(CO)nn1 (stereo not given in full) | inactive | –
37 | CC(CNc1ccc([N+](=O)[O-])c2cnccc12)c1ccccc1 (stereo not given) | inactive | –
38 | C=CCN(CC=C)C(=O)Nc1ccc(OCC)cc1 | inactive | –
39 | COc1cc2c(cc1-c1ccncc1)NC(=O)C21CCN(C(C)=O)CC1 | inactive | –
40 | ClCc1cccnc1 | 11.2 µM (active) | –
41 | Cn1nc(-c2ccc(F)cc2)cc1[C@H]1CN2CC[C@H]1C[C@@H]2CNCc1ccccn1 | inactive | –
42 | CN(C)C(=O)Oc1ccc2c(=O)c(-c3ccc(Br)cc3)c(C(F)(F)F)oc2c1 | inactive | –
43 | COc1ccc(-c2cc([C@H]3CN4CC[C@H]3C[C@@H]4COC(=O)NC(C)C)nc(C)n2)cc1 | inactive | –
44 | CCOCCc1c(O)[nH]c(=S)[nH]c1=O | 14.1 µM (active) | –
45 | COC(=O)c1ccc(NC(=O)N2[C@H]3CC[C@@H]2c2cnc(-c4ccc(F)cc4)nc2C3)cc1 | inactive | –
46 | C=C(C)C1(CCCC)C(=O)NC(=S)NC1=O | 44.7 µM (active) | –
47 | O=C1NC(=O)N(c2ccccc2)C(=O)/C1=C/c1ccc([N+](=O)[O-])s1 | 39.8 µM (active) | –
48 | Cc1ccc2c(n1)N(C)[C@H](CO)CCN(C1CCCC1)C2 | inactive | –

Row | Compound | Potency | activity change, negative = inhibition
49 | C[S+](=O)([O-])N1CCC2(CC1)CC(c1cccnc1)=NO2 | – | 5.92% [at 6.33 µM]
50 | Cc1ccc(C(c2c(O)c3ccccc3oc2=O)c2c(O)c3ccccc3oc2=O)cc1 | 12.6 µM (active) | –
51 | COc1ccc(CC(=O)N2C[C@@H]3CC[C@H](C2)N(CC2CCC2)C3)c(OC)c1 | inactive | –
52 | N#Cc1cccc(NC(=O)NC[C@H]2C[C@@H]3CCN2C[C@@H]3CN2CCN(c3ncccn3)CC2)c1 | inactive | –
53 | Cc1noc(C(C)N2CCN(C(=O)Cc3ccccc3)CC2)n1 (stereo not given) | inactive | –
54 | Cc1ccc(-n2c(/C=C/c3cccc(C(F)(F)F)c3)nc3ccccc3c2=O)cc1 | inactive | –
55 | COc1nc2c(cc1CNC(=O)C1C(C)(C)C1(C)C)C(=O)N(C1CCCC1)C2 | inactive | –
56 | COc1cc2c(cc1OCc1ccccc1)NC(=O)C21CCN(CCC(C)C)CC1 | inactive | –
57 | CC(=O)NCC1=C(c2ccc3ccccc3c2)C[C@@H]2CC[C@H]1N2Cc1ccco1 | 28.2 µM (active) | –
58 | CCOC(=O)c1c(C)n(Cc2ccccc2Cl)c2ccc(O)cc12 | 20 µM (active) | –
59 | O=C1CC2CCN(Cc3cccnc3)CC2CCN1 (stereo not given) | – | 6.21% [at 12.5 µM]
60 | COc1ccccc1-c1ccc(N2CC3CC(C2)c2cccc(=O)n2C3)nn1 (stereo not given) | inactive | –
61 | COC(=O)C1=C(c2ccc3ccccc3c2)C[C@@H]2CC[C@H]1N2C(=O)NCCO | inactive | –
62 | c1cncc(CNC2=NCCC2)c1 | inactive | –
63 | Cc1noc(C)c1CC(=O)N1[C@H]2CC[C@@H]1c1cnc(-c3ccccc3)nc1C2 | inactive | –
64 | Cc1cc(C)c2[nH]c(C(=O)N3CCC(C#N)(c4ccccc4)CC3)c(C)c2c1 | inactive | –
65 | Cc1ncoc1C(=O)NCC1=C(c2cccc3ccccc23)C[C@@H]2CC[C@H]1N2Cc1ccco1 | inactive | –
66 | CN(Cc1ccccc1)C[C@H]1CN2CC[C@H]1C[C@@H]2CNC(=O)Nc1ccsc1 | inactive | –
67 | C#C[C@H]1CN2CC[C@H]1C[C@@H]2CNC(=O)C1CC1 | inactive | –
68 | O=C(Cc1ccccc1)N1[C@H]2CC[C@@H]1c1cnc(-c3ccc(F)cc3)nc1C2 | inactive | –
69 | CC(C)C(=O)N1CCC2(CC1)NCc1ccccc1-n1ccnc12 | inactive | –
70 | O=c1c2ccccc2nc(/C=C/c2ccco2)n1-c1ccccc1O | 35.5 µM (active) | –
